Test results from the supplement of paper PMC10849652.
The full data set covers some 7,900 targets. This sample favours those with a hit. About 0.6% of all pairs of compound and target were hits. A number with no mark means an inactive call.

Legend:
Assay in all cases: log2 fold change, soluble protein after heating vs DMSO (PISA); higher = thermal stabilisation; K562 cells, 10 uM, 30 min; active = over 0.2 and 3.5 SD of the protein, either way, in both replicates (recomputed)
[1] = compound: NC(=O)Nc1cc(-c2cccc(F)c2)sc1C(=O)N[C@H]1CCCNC1
In short: (§1)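 K562 cells at 2×10^6 cells/mL were treated with 10 μM compound for 30 min. Aliquots were heated for 3 min across 48°C-58°C, pooled, and extracted in PBS with 0.5% NP-40 at 4°C; soluble protein was the supernatant after 21,000xg for 90 min. Soluble protein was quantified by TMTpro 16plex LC-MS/MS with channel sums equalised, and reported as log2 fold change in thermal stability against DMSO controls, with values from duplicates.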

[2] = compound: NC(=O)c1cnc(N[C@@H]2CCCC[C@@H]2N)nc1Nc1cccc(-n2nccn2)c1
In short: as §1

[3] = compound: NC1(c2ccc(-c3nc4ccn5c(=O)[nH]nc5c4cc3-c3ccccc3)cc2)CCC1
In short: as §1

[4] = compound: NCC(=O)Nc1ccc(-n2nc(C(F)(F)F)cc2-c2ccc3c(ccc4ccccc43)c2)cc1
In short: as §1

[5] = compound: Nc1ccccc1NC(=O)c1ccc(CNC(=O)OCc2cccnc2)cc1 [entinostat]
In short: as §1

[6] = compound: O=C(CCCCCCC(=O)Nc1ccccc1)NO [vorinostat]
In short: as §1

[7] = compound: O=C(CCCCCCNC(=O)c1cnc(N(c2ccccc2)c2ccccc2Cl)nc1)NO [citarinostat]
In short: as §1

[8] = compound: O=C(O)c1ccc2c(c1)nc(Nc1cccc(Cl)c1)c1ccncc12 [silmitasertib]
In short: as §1

[9] = compound: O=C1NC(=O)C(c2cnc3ccccn23)=C1c1cn2c3c(cc(F)cc13)CN(C(=O)N1CCCCC1)CC2
In short: as §1

[10] = compound: c1cc(OCCN2CCCCC2)cc(-c2n[nH]c3ccc(-c4nnc[nH]4)cc23)c1
In short: as §1

[11] = compound: c1cn2cc(-c3ccc4cn[nH]c4c3)nc(Nc3ccc(N4CCOCC4)cc3)c2n1 [entospletinib]
In short: as §1

Sequence of UniProt Q86WQ0 (Q86WQ0 whole entry, looked up): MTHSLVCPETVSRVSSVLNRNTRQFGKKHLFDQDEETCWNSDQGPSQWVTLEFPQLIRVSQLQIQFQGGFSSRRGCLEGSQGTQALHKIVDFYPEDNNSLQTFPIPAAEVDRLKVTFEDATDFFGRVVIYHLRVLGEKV
Sequence of UniProt Q96MF7 (Q96MF7 whole entry, looked up): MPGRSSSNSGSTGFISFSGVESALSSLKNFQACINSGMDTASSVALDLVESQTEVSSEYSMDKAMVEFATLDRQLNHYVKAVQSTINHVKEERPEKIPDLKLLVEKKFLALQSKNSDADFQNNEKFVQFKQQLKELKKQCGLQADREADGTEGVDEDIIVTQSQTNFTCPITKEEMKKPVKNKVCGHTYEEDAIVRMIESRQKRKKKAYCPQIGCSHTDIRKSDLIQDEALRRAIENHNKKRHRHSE
Sequence of UniProt O75323 (O75323 whole entry, looked up): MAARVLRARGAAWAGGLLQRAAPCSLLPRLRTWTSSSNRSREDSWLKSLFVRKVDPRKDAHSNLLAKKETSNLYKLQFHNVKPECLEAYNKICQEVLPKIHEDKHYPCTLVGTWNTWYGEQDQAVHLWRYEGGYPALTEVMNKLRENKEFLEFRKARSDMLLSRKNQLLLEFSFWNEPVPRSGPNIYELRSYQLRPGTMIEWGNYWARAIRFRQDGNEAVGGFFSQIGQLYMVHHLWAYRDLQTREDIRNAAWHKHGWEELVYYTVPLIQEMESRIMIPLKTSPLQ
Sequence of UniProt Q9NR45 (Q9NR45 whole entry, looked up): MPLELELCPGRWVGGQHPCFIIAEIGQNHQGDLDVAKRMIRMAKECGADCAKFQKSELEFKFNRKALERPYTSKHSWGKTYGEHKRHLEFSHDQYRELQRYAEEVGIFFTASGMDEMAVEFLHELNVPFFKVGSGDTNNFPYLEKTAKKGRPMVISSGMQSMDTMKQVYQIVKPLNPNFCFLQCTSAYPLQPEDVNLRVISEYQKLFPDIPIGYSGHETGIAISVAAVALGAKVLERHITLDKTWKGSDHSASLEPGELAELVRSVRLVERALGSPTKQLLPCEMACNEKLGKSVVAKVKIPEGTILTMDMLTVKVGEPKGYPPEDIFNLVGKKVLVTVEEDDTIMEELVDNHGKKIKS
Sequence of UniProt Q9UBD5 (Q9UBD5 whole entry, looked up): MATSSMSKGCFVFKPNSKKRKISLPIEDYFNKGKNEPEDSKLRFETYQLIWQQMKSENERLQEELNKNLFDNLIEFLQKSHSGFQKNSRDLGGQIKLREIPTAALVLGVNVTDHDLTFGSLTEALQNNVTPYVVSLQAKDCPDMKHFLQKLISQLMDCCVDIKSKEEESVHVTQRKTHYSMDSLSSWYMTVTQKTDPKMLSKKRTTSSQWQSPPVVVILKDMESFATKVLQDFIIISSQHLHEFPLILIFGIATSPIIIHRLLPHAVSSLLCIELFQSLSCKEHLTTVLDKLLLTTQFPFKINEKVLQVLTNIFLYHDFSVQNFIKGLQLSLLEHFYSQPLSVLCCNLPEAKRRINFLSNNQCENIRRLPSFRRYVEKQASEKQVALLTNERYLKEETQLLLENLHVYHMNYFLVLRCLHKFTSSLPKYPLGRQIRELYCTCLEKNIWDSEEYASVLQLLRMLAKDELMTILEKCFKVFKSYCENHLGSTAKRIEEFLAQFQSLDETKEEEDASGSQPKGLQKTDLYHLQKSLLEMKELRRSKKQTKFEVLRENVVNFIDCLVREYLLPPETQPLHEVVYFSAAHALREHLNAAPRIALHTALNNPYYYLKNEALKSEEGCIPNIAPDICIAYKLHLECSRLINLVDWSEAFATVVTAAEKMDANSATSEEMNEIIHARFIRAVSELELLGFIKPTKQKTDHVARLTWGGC
Sequence of UniProt O95182 (O95182 whole entry, looked up): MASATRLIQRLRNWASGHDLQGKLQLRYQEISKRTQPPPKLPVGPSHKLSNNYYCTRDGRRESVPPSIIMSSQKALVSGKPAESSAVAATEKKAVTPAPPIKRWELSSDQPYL
Sequence of UniProt O95169 (O95169 whole entry, looked up): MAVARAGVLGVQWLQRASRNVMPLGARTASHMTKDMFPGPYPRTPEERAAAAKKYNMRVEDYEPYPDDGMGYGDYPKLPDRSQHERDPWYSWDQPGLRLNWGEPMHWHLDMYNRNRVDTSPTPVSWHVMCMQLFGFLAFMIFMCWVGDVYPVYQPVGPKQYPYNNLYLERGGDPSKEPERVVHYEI
Sequence of UniProt Q9BUK6 (Q9BUK6 whole entry, looked up): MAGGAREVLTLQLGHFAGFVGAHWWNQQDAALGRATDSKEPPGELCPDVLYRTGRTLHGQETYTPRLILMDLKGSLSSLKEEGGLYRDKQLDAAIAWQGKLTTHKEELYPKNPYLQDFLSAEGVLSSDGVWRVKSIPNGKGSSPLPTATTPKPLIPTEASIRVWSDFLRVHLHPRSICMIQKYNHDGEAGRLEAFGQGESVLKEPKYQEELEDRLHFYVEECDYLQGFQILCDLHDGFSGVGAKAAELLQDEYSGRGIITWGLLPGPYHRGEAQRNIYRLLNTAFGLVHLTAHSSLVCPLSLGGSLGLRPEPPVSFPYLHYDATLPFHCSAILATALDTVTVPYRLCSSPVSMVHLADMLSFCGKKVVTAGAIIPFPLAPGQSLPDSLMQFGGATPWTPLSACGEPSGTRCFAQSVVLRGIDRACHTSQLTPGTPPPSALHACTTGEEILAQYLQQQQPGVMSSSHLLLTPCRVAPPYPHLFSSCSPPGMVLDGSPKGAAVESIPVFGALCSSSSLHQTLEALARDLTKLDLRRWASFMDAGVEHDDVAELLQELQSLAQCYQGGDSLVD
Sequence of UniProt Q7Z3U7 (Q7Z3U7 whole entry, looked up): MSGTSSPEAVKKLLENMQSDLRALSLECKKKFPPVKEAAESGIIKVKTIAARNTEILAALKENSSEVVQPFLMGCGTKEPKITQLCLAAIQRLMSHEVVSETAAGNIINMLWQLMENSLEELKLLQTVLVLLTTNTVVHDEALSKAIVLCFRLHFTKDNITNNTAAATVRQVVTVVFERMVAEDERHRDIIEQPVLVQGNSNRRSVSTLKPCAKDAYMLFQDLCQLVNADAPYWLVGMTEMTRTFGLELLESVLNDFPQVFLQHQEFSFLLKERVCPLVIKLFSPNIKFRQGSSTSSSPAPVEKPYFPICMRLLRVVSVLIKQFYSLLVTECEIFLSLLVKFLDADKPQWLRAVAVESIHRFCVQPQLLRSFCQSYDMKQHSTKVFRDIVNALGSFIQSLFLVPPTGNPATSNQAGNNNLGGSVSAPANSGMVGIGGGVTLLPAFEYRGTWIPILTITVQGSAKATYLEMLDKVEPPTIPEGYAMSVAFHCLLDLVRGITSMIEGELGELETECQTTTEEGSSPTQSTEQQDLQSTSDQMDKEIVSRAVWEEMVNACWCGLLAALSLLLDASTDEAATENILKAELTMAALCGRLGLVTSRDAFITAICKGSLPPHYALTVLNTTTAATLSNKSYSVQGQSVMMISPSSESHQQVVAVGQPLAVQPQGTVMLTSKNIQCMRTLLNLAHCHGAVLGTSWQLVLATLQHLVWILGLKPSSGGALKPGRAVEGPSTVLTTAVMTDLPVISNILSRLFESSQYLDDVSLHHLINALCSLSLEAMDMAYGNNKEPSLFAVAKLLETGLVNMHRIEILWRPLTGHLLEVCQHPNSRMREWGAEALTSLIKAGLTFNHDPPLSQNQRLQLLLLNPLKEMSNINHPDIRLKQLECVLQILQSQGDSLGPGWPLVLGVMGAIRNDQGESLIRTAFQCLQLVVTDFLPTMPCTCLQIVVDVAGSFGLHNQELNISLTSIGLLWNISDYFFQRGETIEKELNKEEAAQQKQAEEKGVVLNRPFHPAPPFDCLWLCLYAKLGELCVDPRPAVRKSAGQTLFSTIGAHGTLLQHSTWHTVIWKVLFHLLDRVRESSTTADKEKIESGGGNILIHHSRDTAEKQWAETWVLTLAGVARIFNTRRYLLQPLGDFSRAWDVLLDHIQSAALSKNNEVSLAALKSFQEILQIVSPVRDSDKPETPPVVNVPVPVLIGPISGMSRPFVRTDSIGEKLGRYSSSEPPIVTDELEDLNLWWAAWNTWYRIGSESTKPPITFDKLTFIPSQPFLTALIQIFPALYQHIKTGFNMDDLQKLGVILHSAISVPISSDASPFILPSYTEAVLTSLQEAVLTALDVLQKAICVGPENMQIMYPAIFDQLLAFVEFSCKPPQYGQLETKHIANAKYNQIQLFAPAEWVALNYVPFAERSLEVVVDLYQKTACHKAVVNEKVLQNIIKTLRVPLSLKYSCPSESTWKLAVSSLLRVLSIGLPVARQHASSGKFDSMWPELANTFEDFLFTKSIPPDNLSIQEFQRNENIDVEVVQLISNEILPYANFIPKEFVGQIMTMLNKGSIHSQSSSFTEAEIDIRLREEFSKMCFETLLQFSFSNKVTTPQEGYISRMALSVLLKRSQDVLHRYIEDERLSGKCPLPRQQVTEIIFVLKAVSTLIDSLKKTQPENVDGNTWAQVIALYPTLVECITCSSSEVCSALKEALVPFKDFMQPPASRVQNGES
Sequence of UniProt P49757 (P49757 whole entry, looked up): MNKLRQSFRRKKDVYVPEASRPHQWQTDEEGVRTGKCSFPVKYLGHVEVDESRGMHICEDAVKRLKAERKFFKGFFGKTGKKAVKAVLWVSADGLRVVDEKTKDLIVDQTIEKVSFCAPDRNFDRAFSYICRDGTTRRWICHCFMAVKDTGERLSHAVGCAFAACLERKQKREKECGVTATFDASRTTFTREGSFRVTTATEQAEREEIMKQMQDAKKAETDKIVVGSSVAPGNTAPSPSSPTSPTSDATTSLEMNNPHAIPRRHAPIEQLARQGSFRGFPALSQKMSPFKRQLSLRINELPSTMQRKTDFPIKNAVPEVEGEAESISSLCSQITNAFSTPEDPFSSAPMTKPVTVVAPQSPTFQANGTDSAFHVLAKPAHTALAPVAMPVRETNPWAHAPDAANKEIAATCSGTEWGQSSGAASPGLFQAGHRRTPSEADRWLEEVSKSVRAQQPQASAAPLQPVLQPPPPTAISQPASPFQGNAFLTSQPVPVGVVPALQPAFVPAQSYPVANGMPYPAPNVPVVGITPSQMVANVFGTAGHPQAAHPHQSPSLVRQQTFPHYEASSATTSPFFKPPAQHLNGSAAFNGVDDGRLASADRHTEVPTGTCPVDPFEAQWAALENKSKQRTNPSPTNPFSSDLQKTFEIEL

Target | log2 fold change [1] | log2 fold change [2] | log2 fold change [3] | log2 fold change [4] | log2 fold change [5] | log2 fold change [6] | log2 fold change [7] | log2 fold change [8] | log2 fold change [9] | log2 fold change [10] | log2 fold change [11]
NIPSNAP2 (UniProt O75323) | -0.084 | -0.047 | -0.004 | -0.033 | 0.027 | -0.016 | -0.021 | -0.039 | -0.179 | 0.023 | 0.092
OXSR1 (UniProt O95747) | -0.014 | -0.048 | -0.151 | -0.064 | 0.031 | 0.042 | 0.045 | -0.071 | -0.007 | 0.018 | -0.058
NEK3 (UniProt P51956) | 0.09 | 0.156 | -0.119 | 0.011 | 0.016 | -0.256 | 0.099 | 0.043 | -0.017 | -0.063 | -0.002
NEU1 (UniProt Q99519) | -0.081 | -0.088 | -0.114 | -0.057 | 0.003 | 0.159 | 0.087 | 0.04 | -0.066 | -0.063 | -0.025
NANS (UniProt Q9NR45) | 0.043 | -0.05 | 0.02 | -0.032 | 0.014 | 0.116 | 0.032 | -0.002 | -0.011 | 0 | 0.025
MRPS17 (UniProt Q9Y2R5) | -0.035 | 0.091 | -0.138 | -0.018 | -0.027 | 0.191 | 0.05 | -0.051 | -0.047 | 0.02 | 0.118
MRPS12 (UniProt O15235) | 0.207 | -0.053 | -0.005 | 0.221 | -0.017 | 0.038 | 0.01 | -0.007 | 0.101 | -0.056 | 0.15
ORC3 isoform 2 (UniProt Q9UBD5) | 0.018 | -0.09 | -0.093 | -0.142 | -0.004 | 0.236 | 0.023 | 0.058 | 0.008 | -0.188 | 0.114
NSMCE2 (UniProt Q96MF7) | 0.065 | -0.027 | -0.008 | -0.046 | -0.115 | 0.128 | -0.04 | 0.055 | -0.068 | -0.069 | -0.052
MRPS16 (UniProt Q9Y3D3) | 0.026 | -0.04 | -0.079 | -0.05 | 0.075 | 0.133 | 0.057 | -0.063 | -0.016 | -0.036 | 0.051
MRPS31 (UniProt Q92665) | -0.001 | 0.03 | -0.05 | 0 | -0.011 | -0.039 | 0.008 | -0.012 | -0.036 | -0.083 | 0.065
MORF4L2 (UniProt Q15014) | 0.021 | 0.047 | 0.123 | 0.027 | -0.066 | 0.04 | -0.044 | 0.087 | 0.04 | -0.121 | -0.038
MSTO1 (UniProt Q9BUK6) | 0.013 | 0.015 | -0.144 | -0.059 | -0.005 | 0.053 | 0.08 | -0.015 | -0.045 | 0.017 | -0.068
NSUN2 (UniProt Q08J23) | 0.029 | -0.246 | -0.106 | -0.027 | 0.01 | 0.137 | 0.013 | 0.046 | -0.026 | -0.075 | 0.011
NEDD4 isoform 4 (UniProt P46934) | -0.043 | -0.027 | -0.187 | -0.074 | 0.029 | -0.04 | 0.084 | 0.064 | -0.008 | 0.013 | -0.007
NR2C2AP isoform 2 (UniProt Q86WQ0) | -0.082 | -0.131 | -0.05 | -0.094 | -0.02 | -0.027 | 0.079 | 0.062 | -0.092 | -0.035 | 0.004
MRPS25 (UniProt P82663) | -0.031 | 0.046 | 0.04 | 0.04 | 0.021 | -0.036 | 0.073 | -0.053 | 0.062 | -0.074 | 0.029
MT-ND4 (UniProt P03905) | 0.052 | 0.038 | -0.046 | -0.074 | 0.099 | 0.261 | 0.198 | -0.011 | 0.088 | -0.057 | 0.022
NDUFB8 (UniProt O95169) | 0.028 | 0.083 | -0.008 | 0.02 | 0.113 | -0.075 | -0.016 | 0.004 | -0.172 | -0.036 | 0.067
MTHFS (UniProt P49914) | -0.021 | -0.028 | -0.086 | -0.135 | 0.007 | -0.1 | 0.025 | 0.021 | 0.014 | -0.057 | 0.127
NFX1 (UniProt Q12986) | 0.157 | 0.008 | 0.659 (active) | 0.045 | 0.014 | -0.016 | -0.033 | -0.006 | -0.018 | -0.019 | 0.095
MON2 isoform 5 (UniProt Q7Z3U7) | -0.023 | 0.012 | -0.107 | -0.038 | -0.003 | 0.097 | 0.056 | 0.021 | -0.006 | -0.003 | 0.014
NDUFA7 (UniProt O95182) | 0.019 | 0.005 | -0.108 | -0.059 | 0 | 0.012 | 0.008 | -0.037 | -0.047 | -0.039 | 0.027
OSBPL8 (UniProt Q9BZF1) | -0.06 | -0.03 | 0.063 | 0.042 | 0.012 | 0.049 | 0.005 | 0 | 0.079 | -0.129 | 0.084
NSMCE4A (UniProt Q9NXX6) | 0.181 | 0.059 | 0 | -0.023 | -0.087 | -0.155 | -0.018 | 0.149 | -0.038 | -0.067 | -0.048
MPHOSPH10 (UniProt O00566) | 0.089 | 0.016 | 0.186 | 0.064 | 0.017 | 0.045 | 0.062 | 0.112 | 0.067 | -0.169 | 0.082
NUMB (UniProt P49757) | -0.088 | -0.022 | -0.002 | -0.003 | -0.041 | 0.037 | 0.009 | 0.007 | -0.097 | -0.032 | -0.008
